# Laboratory results published in ChEMBL document CHEMBL3433997, “St. Jude Leishmania screening dataset” (2016).
# Key:
# Format in all cases: functional
# [1] = biological target: Solute carrier family 2, facilitated glucose transporter member 1 (Homo sapiens) (UniProt P11166); test: ST_JUDE_LEISH: Cytotoxicity at 2uM final concentration against transgenic Leishmania Mexicana promastigotes LmGLUT1 that are glucose transport deficient and complemented with the human glucose transporter GLUT1. Activity is measured by DNA content using SYBR green in vitro
# Chain of Solute carrier family 2, facilitated glucose transporter member 1 (Homo sapiens) (P11166 whole entry): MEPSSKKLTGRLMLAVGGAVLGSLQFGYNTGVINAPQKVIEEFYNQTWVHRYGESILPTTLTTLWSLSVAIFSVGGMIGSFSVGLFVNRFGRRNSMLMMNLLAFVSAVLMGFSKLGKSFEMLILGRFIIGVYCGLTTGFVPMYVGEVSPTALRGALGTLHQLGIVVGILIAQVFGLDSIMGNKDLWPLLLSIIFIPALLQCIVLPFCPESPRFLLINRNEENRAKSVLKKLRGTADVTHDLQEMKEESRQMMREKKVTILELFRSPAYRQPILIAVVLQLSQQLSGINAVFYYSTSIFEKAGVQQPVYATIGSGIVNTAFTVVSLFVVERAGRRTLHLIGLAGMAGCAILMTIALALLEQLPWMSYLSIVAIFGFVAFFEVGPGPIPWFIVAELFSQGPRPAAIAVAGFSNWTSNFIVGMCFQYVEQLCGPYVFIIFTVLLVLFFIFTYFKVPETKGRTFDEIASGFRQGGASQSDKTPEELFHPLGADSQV
# [2] = biological target: Hexose transporter 1 (Plasmodium falciparum) (UniProt O97467); test: ST_JUDE_LEISH: Cytotoxicity at 2uM final concentration against transgenic Leishmania Mexicana promastigotes LmPfHT that are glucose transport deficient and complemented with the Plasmodium falciparum hexose transporter. Activity is measured by DNA content using SYBR green in vitro
# [3] = biological target: Glucose transporter (Leishmania mexicana) (UniProt O61059); test: ST_JUDE_LEISH: Cytotoxicity at 2uM final concentration against transgenic Leishmania Mexicana promastigotes LmGT2 that are glucose transport deficient and complemented with the L. Mexicana glucose transporter 2. Activity is measured by DNA content using SYBR green in vitro
Compound,inhibition [1],inhibition [2],inhibition [3]
COc1ccc2nccc([C@@H](O)CN3CCC(NC(=O)/C=C/c4cc(F)cc(NC(C)=O)c4)CC3)c2c1,5.61%,2.3%,-3.44%
COc1cc2nc(N3CCC(CNC(=O)c4cccc5cc[nH]c45)CC3)nc(N)c2cc1OC,6.26%,4.21%,5.67%
CC(C)NCc1cccc(-c2ccc(NC(=O)c3ccc(F)cc3)cc2)c1,3.19%,3.2%,-0.76%
CCCCCN1CCC(NS(=O)(=O)c2cccc(C(=O)Nc3ccc(C(F)(F)F)cc3)c2)C1 (stereo unspecified),1.64%,1.94%,1.9%
Cc1cc(Nc2nc(NCc3cccnc3)nc3ccccc23)n[nH]1,8.58%,10.4%,10%
CN(C)c1ccc(/C=C2\S/C(=N\c3ccccc3)N(c3ccccc3)C2=O)cc1[N+](=O)[O-],2.12%,1.07%,-0.79%
COc1cc(Cc2cnc(N)nc2N)cc(OCCCCCC(N)=O)c1OC,-0.36%,-2.79%,1.17%
